Test results from PubChem BioAssay (NCI).
“And” between values parts separate entries of the source, which are not always exact repeats. Identical values can stand only once. This is part of a sample that, as a whole, favours compounds with a hit. Of some 83,000 tested, about 20% had one in any assay.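 Each cell line was grown in a 96-well plate and treated with one concentration of compound for 48 hours. Values below 10 were considered active.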 The source made the active and inactive calls.

The molecules below were run on MDA-MB-468 breast (assay: NCI-60 one-dose screen, 48 h (100 = growth as untreated, 0 = no growth, -100 = all killed)). Settings: 10 µM unless noted.

Compound | growth
CNc1ccc2nc3ccc(=[N+](C)C)cc-3sc2c1 | -48.1% (active) and -39.5% (active)
COc1cccc2cc(-c3cc4ccccc4[nH]3)/c(=N\NC(=O)c3ccc(Cl)cc3)oc12 | -2.01% (active)
COc1ccc(C(O)c2cc3c(N)c(C(=O)Nc4ccccc4)sc3nc2C)cc1 (stereo not given) | 9.92% (active)
O=C1c2c(c3c4cc(F)ccc4oc3c3[nH]c4ccccc4c23)C(=O)N1O | -5.83% (active)
COc1ccc(-c2nn(-c3cccc(Cl)c3)cc2-c2cc(-c3ccccc3)nc(N)n2)cc1 | 30% (inactive)
Cc1sc2nc(N3CCCCC3)[nH]c(=O)c2c1C | 96.6% (inactive)
COc1cc2c(cc1OC)C(CC1(O)CCCCC1)N(S(=O)(=O)c1ccc(C)cc1)CC2 (stereo not given) | 44.4% [100 µM] (inactive)
COc1ccc(C(O)(c2ccccc2)C(C(=O)O)c2ccccc2)cc1 (stereo not given) | 110% (inactive)
CC(C)C1=NOC(=O)C1=Cc1cn(-c2ccccc2)nc1-c1ccc(F)cc1 | 73.4% (inactive)
N#C/C(=C\c1ccccn1)c1nc2cc(Cl)ccc2s1 | 55.5% (inactive)
C#CCNC(=O)[C@H](Cc1ccccc1)NC(=O)[C@]12CC[C@@H](C(=C)C)[C@@H]1[C@H]1CC[C@@H]3[C@@]4(C)CCC(=O)C(C)(C)[C@@H]4CC[C@@]3(C)[C@]1(C)CC2 | 63.7% (inactive)
O=C(NCCCNC(=O)OCc1ccc2c(Br)cc(Br)c(O)c2n1)OCc1ccc2c(Br)cc(Br)c(O)c2n1 | -72% (active)
Cc1nnc(/N=C2\NC(=O)/C(=C/C=C/c3ccccc3)S2)s1 | 53% (inactive)
CN(C)c1ccc2c(N(C)C)cc(N(C)C)nc2c1 | 7.64% (active)
c1ccc(Cn2nc3c(c2-c2ccccc2)-c2oncc2CC3)cc1 | 101% (inactive)
Nc1n[nH]c(=S)n1-c1ccc(Cl)cc1 | 97.5% (inactive)
Oc1[nH]c2ccccc2c1Nn1c(N=N/C=c2/ccc3c(c2)C=NN=3)n[nH]c1=S | 107% (inactive)
CC(C)(C)n1nc(C2CC2)c(Br)c1NC(=O)c1ccccc1F | 114% (inactive)
Fc1cccc(-c2ccc3c(c2)C2(CCNCC2)CN3)c1 | 116% (inactive)
COc1cc(/C=C/C(=O)c2cc(-c3ccc(C(F)(F)F)cc3)ccc2O)cc(OC)c1OC | 57.9% (inactive)

Compound | growth
N#Cc1c(-c2ccc(Cl)cc2)nc(N/N=C/c2cccc(Br)c2)nc1N1CCOCC1 | 76.7% (inactive)
CCOc1ccc(Nc2c3ccccc3nc3ccccc23)cc1 | 102% (inactive) and -9.77% (active)
COc1nc2ccccc2cc1/C=C1/C=C(c2ccccc2)NC1=O | 29% (inactive)
CC(c1ccccc1)N1CSc2nc3ncncc3n2C1 (stereo not given) | -0.761% (active)
CC(C)NC(=O)OCc1c(COC(=O)NC(C)C)c(-c2ccc(Cl)c(Cl)c2)n2c1SCC2 | -73.9% (active)
CCCCCCCCCCSc1ncnc2nc[nH]c12 | 8.95% (active)
Clc1ccc(-c2ccc(CNCC3CCNCC3)o2)c(-c2ccccc2)c1 | -79.1% (active)
Brc1ccccc1Cn1c(-c2cncs2)nc2ccccc21 | 61.8% (inactive)
COc1ccc2c(c1)OC13Oc4cc(OC)ccc4C=C1CCCCC3=C2 | 95.6% (inactive)
CCc1c(C(=O)N[C@@H](C(=O)OCc2ccccc2)C(C)O)[nH]c2ccc(Cl)cc12 (stereo not given in full) | 79.1% (inactive)
O=C(Nc1ccc(S(=O)(=O)NC2CCCCCC2)cc1)C(c1ccccc1)S(=O)(=O)c1ccc(F)cc1 (stereo not given) | -14.5% (active)
COc1ccccc1CNCCCN1C(=O)c2ccc3c4c(ccc(c24)C1=O)C(=O)N(CCCNCCCCNCCCN)C3=O | -84.5% (active)
O=C1Nc2cc(Cl)ccc2/C1=C\c1c(-c2ccc(F)cc2)nc2ccccn12 | -7.93% (active)
C=C1C(=O)O[C@H]2[C@H]1CC/C(COC(=O)/C=C/c1c[nH]c3ccccc13)=C\CC[C@@]1(C)O[C@@H]21 | -78.1% (active)
CN1CCN(Cc2ccc(NC(=O)c3cncc(C#Cc4cnc5ccc(O[C@@H]6CCOC6)nn45)c3)cc2C(F)(F)F)CC1 | -72.6% (active)
COc1ccc(C2CC(c3cccc(OC)c3)=NN2C(=O)c2cc(OC)c(OC)c(OC)c2)cc1 (stereo not given) | 29.2% (inactive)
COc1ccc(/C=C/C(=O)c2ccc(OC)c(OC)c2)cc1O | 65.6% (inactive)
CC(=O)c1cc(C(=O)c2ccc3c(c2)Sc2ccccc2N3)c2c(C)cccn12 | 14% (inactive)
COCCOC(=O)NC(=O)Nc1ccc(/C(=N/O)c2ccc(Cl)cc2)cc1 | 19.8% (inactive)
CCSc1nc(Nc2ccc(S(=O)(=O)Nc3ccon3)cc2)c(C#N)c(-c2cccc(Br)c2)n1 | 85.1% (inactive)
